A short description of assay [1]: NCI Yeast Anticancer Drug Screen. Data for the rad50 strain (AID 155).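 Further: 0% = growth of vehicle-only cultures of the same strain.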 The note with it: S. cerevisiae rad50 strain growth inhibition; at 50.0 µM; active compounds read high. In outline: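 Inhibition values express reduced yeast growth in compound-treated cultures relative to vehicle-treated controls.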
The nature of assay [2]: NCI Yeast Anticancer Drug Screen. Data for the mec2-1 strain (AID 157). Conditions: S. cerevisiae mec2-1 strain, at 50.0 µM, active compounds read high. In outline: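 Test agents were screened against the mec2-1 yeast strain, with defined DNA repair or cell cycle alteration. Growth was scored as inhibition against vehicle-only controls.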
A short description of assay [3]: NCI Yeast Anticancer Drug Screen. Data for the sgs1 mgt1 strain (AID 161).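 Further: 0% = growth of cultures given vehicle only.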 The note with it: S. cerevisiae sgs1 mgt1 strain, at 50.0 µM, active compounds read high. An outline of the steps: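 Inhibition of yeast growth, normalised to vehicle-treated controls, is reported for a strain bearing genetic alterations in DNA damage repair.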
The nature of assay [4]: NCI Yeast Anticancer Drug Screen. Data for the cln2 rad14 strain (AID 165).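 Further: 0% = growth equal to vehicle treated cultures.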 The note with it: S. cerevisiae cln2 rad14 strain, at 50.0 µM, active compounds read high. In outline: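 Growth of compound-exposed yeast (cln2 rad14 genotype) measured and expressed as inhibition relative to vehicle.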
Assay [5] is described as follows: NCI Yeast Anticancer Drug Screen. Data for the bub3 strain (AID 167). Conditions: S. cerevisiae bub3 mutant strain, at 50.0 µM, active compounds read high. An outline of the steps: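 Steps: expose the mutant yeast strain to compound; grow alongside vehicle-treated cultures; measure growth; express inhibition against the vehicle cultures.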
Assay [6] is described as follows: NCI Yeast Anticancer Drug Screen. Data for the mlh1 rad18 strain (AID 175). Conditions: S. cerevisiae mlh1 rad18 strain growth inhibition; at 50.0 µM; active compounds read high. In outline: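 In this whole-cell yeast screen, a strain with altered DNA damage repair is challenged with compound, and its growth is measured against matched vehicle-treated controls.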

The structures appear in SMILES notation. Compounds without any hit were thinned out: in the full panel of roughly 79,000, 15% have a hit. A number with no mark means an inactive call. Active and inactive are the calls of the source. No stated cut-off is given here; in the data, active means growth inhibition above about 70%; inactive means the rest.

Take `CCOC(=O)c1cn(C2OC(COC(=O)c3ccccc3)C(OC(=O)c3ccccc3)C2OC(=O)c2ccccc2)c(=O)nc1N` (stereo unspecified): the growth inhibition in assay [1] was -1.05%; in assay [2], -12.2%; in assay [3], 18%; in assay [4], -32%; in assay [5], 7.45%; in assay [6], -7.15%.

Take `Cc1cc(C(N)=O)c2ccccc2n1`: the growth inhibition in assay [1] was -11%; in assay [2], -47.2%; in assay [3] it was -15.7%; in assay [4], 11.4%; in assay [5] it was -34.4%; in assay [6], -6.25%.

For `CN(C)c1ccc(/C=C(\C#N)c2c(Cl)cccc2Cl)cc1`, the growth inhibition in assay [1] was -13.9%; in assay [2], -8.55%; in assay [3] it was -11.1%; in assay [4] it was -25.4%; in assay [5], 8.3%; in assay [6] it was -5.75%.

Regarding `CCCCOC(=O)CC1CCCCC1`, the growth inhibition in assay [1] is -15.3%; in assay [2], -8.95%; in assay [3], -30.8%; in assay [4] it was -6.1%; in assay [5], -5.6%; in assay [6], -10.2%.

Turning to `Cn1c([N+](=O)[O-])cnc1CN1CCN(CCO)CC1`, the growth inhibition in assay [1] was -2.9%; in assay [2], -6.95%; in assay [3], -39.1%; in assay [4], 26.7%; in assay [5] it was -20.3%; in assay [6], 3%.

Consider `CCOC(=O)C1=CCOc2cc(N(C)C)ccc21`, for which the growth inhibition in assay [1] is -9.25%; in assay [2] it was 9.15%; in assay [3], -1.25%; in assay [4], 32.4%; in assay [5] it was 8.75%; in assay [6], -6.9%.

Take `COC(=O)c1sc(C(=O)OC)c2c1CS(=O)C2`: the growth inhibition in assay [1] is -10.3%; in assay [2], 2.1%; in assay [3] it was 10.1%; in assay [4], 30%; in assay [5], 5.45%; in assay [6], 42.2%.

On to `CCOC1(OCC)CCC2(CC1)c1ccccc1-c1ccccc12`, for which the growth inhibition was 9.5% in assay [1]; 15.8% in assay [2]; 2.95% in assay [3]; 1.15% in assay [4]; -7.45% in assay [5]; 14.8% in assay [6].

As to `Cc1ccc2c(c1)c1ccc3c(c1n2C)C(=O)C=CC3=O`, the growth inhibition in assay [1] was 3.25%; in assay [2], 30.7%; in assay [3] it was 74.8% (active); in assay [4] it was 2.55%; in assay [5] it was 62.6%; in assay [6] it was 74% (active).

Regarding `N#CCCC(=O)c1ccc[nH]1`, the growth inhibition in assay [1] was 6.6%; in assay [2], 10.8%; in assay [3] it was 2.2%; in assay [4] it was 5.8%; in assay [5], 1.3%; in assay [6], 8.4%.

On to `C#CCNC(=O)ON1C(=O)CCC1=O`, for which the growth inhibition was -5.25% in assay [1]; -8.4% in assay [2]; -25.7% in assay [3]; -12.4% in assay [4]; -16.9% in assay [5]; -28.9% in assay [6].

Consider `CC(=O)C1C(=O)C(=O)N(CCN2C(=O)C(=O)C(C(C)=O)C2=O)C1=O` (stereo unspecified), for which the growth inhibition in assay [1] is -12.4%; in assay [2], -0.8%; in assay [3], 0.95%; in assay [4], -26.2%; in assay [5], -5.9%; in assay [6], 0.75%.

Turning to `NC1(C(=O)O)CCCCC1`, the growth inhibition in assay [1] is -11.3%; in assay [2], -7.5%; in assay [3] it was -30.7%; in assay [4], -34.7%; in assay [5], -12.9%; in assay [6] it was -18.4%.

In the case of `COC1=CC(=O)C=C(OC)C1=O`, the growth inhibition was -2.55% in assay [1]; -12.8% in assay [2]; -28.6% in assay [3]; 6.25% in assay [4]; -25.4% in assay [5]; -11.6% in assay [6].

For `CCOc1cccc(C=Nc2ccccc2SSc2ccccc2N=Cc2cccc(OCC)c2O)c1O`, the growth inhibition in assay [1] is 42.2%; in assay [2] it was 18.6%; in assay [3], 61.5%; in assay [4] it was 2.85%; in assay [5] it was 68.6%; in assay [6] it was 68.5%.

Consider `CP1(=O)CC(=O)CCCCC(=O)C1`, for which the growth inhibition in assay [1] is 2.25%; in assay [2], -1.6%; in assay [3], -1.2%; in assay [4], -25.8%; in assay [5], 42.7%; in assay [6] it was 19.6%.

Regarding `COc1ccc(/C=C2\N=C(c3ccccc3)OC2=O)c(Cl)c1OC`, the growth inhibition is -9.35% in assay [1]; -3.5% in assay [2]; -25% in assay [3]; 1.6% in assay [4]; -5.25% in assay [5]; -3% in assay [6].

For `O=C1c2ccccc2C(=O)c2cc(C[n+]3ccccc3C3OCCO3)ccc21`, the growth inhibition in assay [1] was 19%; in assay [2] it was 7.2%; in assay [3] it was 42.2%; in assay [4], 15.8%; in assay [5] it was -0.8%; in assay [6], 2.55%.

As to `COc1cc2c(c3c1c(=S)c1ccccc1n3C)C=CC(C)(C)O2`, the growth inhibition was 59.5% in assay [1]; 18.9% in assay [2]; 86.2% (active) in assay [3]; 27.1% in assay [4]; 82.7% (active) in assay [5]; 78.1% (active) in assay [6].

`CC(C)CCCC(C)C1CCC2C3CCC4CC(N5CCCCC5)CCC4(C)C3CCC12C` (stereo unspecified): the growth inhibition was 5.5% in assay [1]; -9.6% in assay [2]; -16.1% in assay [3]; -20.8% in assay [4]; 4.55% in assay [5]; 17.1% in assay [6].

Consider `C[N+]12C=CC=C1C(N1CCCC1)c1sc(-c3ccc(Cl)cc3)cc12` (stereo unspecified), for which the growth inhibition in assay [1] was 7.9%; in assay [2], -11.3%; in assay [3], 22%; in assay [4], 7.3%; in assay [5] it was 0.55%; in assay [6], 16.4%.
